Measured values published in PubChem BioAssay (NCATS).
“And” between values parts separate entries of the source, which are not always exact repeats. Equal values may be shown once. Inconclusive results are not listed. The source made the active and inactive calls. Unless noted, the call rests on the fitted dose curve; in most records, active means well fitted inhibition curve with a large enough effect; inconclusive means small, poorly fitted or top-dose-only effect; inactive means flat fitted curve, though single readings scatter.

Key:
[1] = Drug repurposing screens with cells derived from glioblastoma tumor samples (AID 1345199); details: GBM patient neurospheres viability, ATP luminescence, 48 h; further: nearly all actives have a fitted effect of over 40% in size; further: potency means the concentration at half of the fitted maximal effect; on activity, negative = cell killing: on the % scale 0 is the no-effect control and ±100 the full control effect
Outline: (§1)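 Four patient lines of CD133+ GBM neurospheres were screened at several concentrations; hits were retested in those lines plus three slower-growing GBM lines, using 48-hour treatment and ATP-based viability.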

astro = control astrocytes; experiment: as above; details: viability, ATP luminescence, 48 h; series mostly up to 45.9 µM
Outline: as §1

[2] = molecular target: Nuclear receptor subfamily 1 group I member 2 (Rattus norvegicus) (UniProt Q9R1A7); experiment: qHTS assay for small molecule activators of the rat pregnane X receptor (rPXR) signaling pathway (AID 651751; call rule not given here; further: 0% is about no effect); details: rPXR reporter cells, luciferase (One-Glo), 24 h
Nuclear receptor subfamily 1 group I member 2 (Rattus norvegicus), sequence (Q9R1A7 whole entry, looked up): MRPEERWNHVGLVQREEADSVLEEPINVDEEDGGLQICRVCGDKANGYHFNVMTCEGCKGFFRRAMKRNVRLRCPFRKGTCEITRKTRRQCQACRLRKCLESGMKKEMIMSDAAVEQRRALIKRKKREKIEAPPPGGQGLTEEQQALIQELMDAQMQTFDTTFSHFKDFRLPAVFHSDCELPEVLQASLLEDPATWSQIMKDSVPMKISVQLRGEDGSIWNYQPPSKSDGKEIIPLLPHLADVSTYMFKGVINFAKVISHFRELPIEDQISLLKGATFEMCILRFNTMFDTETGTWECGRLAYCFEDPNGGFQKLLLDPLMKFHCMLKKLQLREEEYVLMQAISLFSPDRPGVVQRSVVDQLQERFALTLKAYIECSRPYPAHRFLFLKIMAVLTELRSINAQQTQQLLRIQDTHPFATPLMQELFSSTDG

[3] = qHTS assay for small molecule activators of the human pregnane X receptor (PXR) signaling pathway (AID 720659; call rule not given here; further: 0% is about no effect); details: DPX-2 HepG2 CYP3A4-luciferase, 24 h; series mostly up to 92.3 µM
[4] = at 45.9 µM (top of the series), tumour line B
[5] = at 45.9 µM (top of the series), tumour line D
[6] = at 46 µM (top of the series), tumour line A
[7] = at 46.1 µM (top of the series), tumour line C
[8] = at 20 µM (top of the series), tumour line C
[9] = at 21.2 µM (top of the series), tumour line B
[10] = at 21.2 µM (top of the series), tumour line D
[11] = at 21.3 µM (top of the series), tumour line A

FC(F)OC(F)(F)C(F)Cl (centres undefined)
inactive: activity, negative = cell killing [1, 4] -9.16% | activity, negative = cell killing [1, 5] 6% | activity, negative = cell killing [1, 6] -21% | activity, negative = cell killing [1, 7] -2.93% | Potency (astro)

CCN(CC)C(=O)/C(Cl)=C(\C)OP(=O)(OC)OC
inactive: activity, negative = cell killing [1, 4] 1.79% | activity, negative = cell killing [1, 5] -19.8% | activity, negative = cell killing [1, 6] -32% | activity, negative = cell killing [1, 7] 1.99% | Potency (astro)

CC(=O)OCC(=O)[C@H]1CC[C@H]2[C@@H]3CC[C@H]4C[C@H](O)CC[C@]4(C)[C@H]3C(=O)C[C@]12C
inactive: activity, negative = cell killing [1, 8] -20.2% | activity, negative = cell killing [1, 9] -4.33% | activity, negative = cell killing [1, 10] 0.678% | activity, negative = cell killing [1, 11] -6.64% | Potency (astro)

C[N+]1([O-])[C@@H]2CC(OC(=O)[C@H](CO)c3ccccc3)C[C@H]1[C@@H]1O[C@@H]12 (some centres undefined)
inactive: activity, negative = cell killing [1, 8] 3.96% | activity, negative = cell killing [1, 9] 5.23% | activity, negative = cell killing [1, 10] -9% | activity, negative = cell killing [1, 4] -10.9% | activity, negative = cell killing [1, 5] -17.4% | activity, negative = cell killing [1, 7] 30.8% | Potency (astro)

[O]=[Cd]
inactive: activity, negative = cell killing [1, 4] -6.73% | activity, negative = cell killing [1, 5] 0.985% | activity, negative = cell killing [1, 6] -15% | activity, negative = cell killing [1, 7] -5.34% | Potency (astro) | max response [2] 0.17% | outcome [3]

CCCC(=O)OC(C(Cl)(Cl)Cl)P(=O)(OC)OC (centres undefined)
inactive: activity, negative = cell killing [1, 4] -9.86% | activity, negative = cell killing [1, 5] -6.58% | activity, negative = cell killing [1, 6] -3.23% | activity, negative = cell killing [1, 7] 7.15% | Potency (astro)

CNC(C)C(O)c1ccc(O)cc1 (centres undefined)
inactive: activity, negative = cell killing [1, 4] -14.1% and -15.9% | activity, negative = cell killing [1, 5] 3.04% and 6.23% | activity, negative = cell killing [1, 6] -17.8% and -27.7% | activity, negative = cell killing [1, 7] -5.67% and -20.1% | Potency (astro)

CCC1(C)CC(=O)NC(=O)C1
inactive: activity, negative = cell killing [1, 8] -7.73% | activity, negative = cell killing [1, 9] -6.36% | activity, negative = cell killing [1, 10] -5.16% | activity, negative = cell killing [1, 11] -9.96% | Potency (astro)

CCC(C)(S(=O)(=O)CC)S(=O)(=O)CC
inactive: activity, negative = cell killing [1, 4] -9.18% | activity, negative = cell killing [1, 5] -21.6% | activity, negative = cell killing [1, 6] -5.61% | activity, negative = cell killing [1, 7] -8.4% | Potency (astro)

Clc1ccccc1Cl
inactive: activity, negative = cell killing [1, 4] -2.22% | activity, negative = cell killing [1, 5] -8.63% | activity, negative = cell killing [1, 6] -3.16% | activity, negative = cell killing [1, 7] -0.0025% | Potency (astro) | max response [2] 6.34% | outcome [3]

c1cc2c(c(NC3=NCCN3)c1)CCCC2
active: Potency ([1]; tumour line A) 14.1 µM
inactive: activity, negative = cell killing [1, 4] -18.6% | activity, negative = cell killing [1, 5] -28.2% | activity, negative = cell killing [1, 7] 1.62% | Potency (astro)

Oc1ccc2c3c1O[C@H]1[C@@H](O)CC[C@@]4(O)[C@@H](C2)N(CC2CCC2)CC[C@]314
inactive: activity, negative = cell killing [1, 4] -15.8% | activity, negative = cell killing [1, 5] -17.2% | activity, negative = cell killing [1, 6] 7.3% | activity, negative = cell killing [1, 7] -0.783% | Potency (astro)

O=[N+]([O-])c1ccccc1
inactive: activity, negative = cell killing [1, 4] -3.33% | activity, negative = cell killing [1, 5] -6.09% | activity, negative = cell killing [1, 6] -9.64% | activity, negative = cell killing [1, 7] -9.59% | Potency (astro)

CCOC(=O)c1ccccc1C(=O)OCC
inactive: activity, negative = cell killing [1, 4] -8.14% | activity, negative = cell killing [1, 5] -11.3% | activity, negative = cell killing [1, 6] -28.3% | activity, negative = cell killing [1, 7] 0.324% | Potency (astro) | max response [2] 2.54% and 6.22% and -3.04% | outcome [3]

ClCC1CO1 (centres undefined)
inactive: activity, negative = cell killing [1, 4] -15% | activity, negative = cell killing [1, 5] -9.19% | activity, negative = cell killing [1, 6] -27.8% | activity, negative = cell killing [1, 7] -16.2% | Potency (astro) | max response [2] 1.11% | outcome [3]

CC1(C)S[C@@H]2[C@H](N)C(=O)N2[C@H]1C(=O)O
inactive: activity, negative = cell killing [1, 8] -3.46% | activity, negative = cell killing [1, 9] -7.3% | activity, negative = cell killing [1, 10] -20.2% | activity, negative = cell killing [1, 11] -24.1% | Potency (astro)

CCC1(c2ccccc2)C(=O)NC(=O)NC1=O
inactive: activity, negative = cell killing [1, 4] -10.3% | activity, negative = cell killing [1, 5] 2.64% | activity, negative = cell killing [1, 6] -5.16% | activity, negative = cell killing [1, 7] 3.61% | Potency (astro)

ClC1C(Cl)C(Cl)C(Cl)C(Cl)C1Cl (centres undefined)
inactive: activity, negative = cell killing [1, 4] -3.31% | activity, negative = cell killing [1, 5] -6.39% | activity, negative = cell killing [1, 6] -20.5% | activity, negative = cell killing [1, 7] -11% | Potency (astro)

[S]=[Sb](=[S])[S][Sb](=[S])=[S]
inactive: activity, negative = cell killing [1, 4] -4.98% | activity, negative = cell killing [1, 5] -5.67% | activity, negative = cell killing [1, 6] -28.3% | activity, negative = cell killing [1, 7] -1.84% | Potency (astro)

O=c1ccc2cc(O[C@@H]3O[C@H](CO)[C@@H](O)[C@H](O)[C@H]3O)c(O)cc2o1
inactive: activity, negative = cell killing [1, 8] -2.02% | activity, negative = cell killing [1, 9] -12.8% | activity, negative = cell killing [1, 10] -17.9% | activity, negative = cell killing [1, 11] -15.8% | Potency (astro)

CC(C)CCON=O
inactive: activity, negative = cell killing [1, 4] 0.0037% | activity, negative = cell killing [1, 5] -3.58% | activity, negative = cell killing [1, 6] -24.7% | activity, negative = cell killing [1, 7] 2.53% | Potency (astro) | max response [2] 1.54% | outcome [3]

O=c1[nH]c(=O)n(Cl)c(=O)n1Cl
inactive: activity, negative = cell killing [1, 4] -3.23% | activity, negative = cell killing [1, 5] -0.766% | activity, negative = cell killing [1, 6] -8.9% | activity, negative = cell killing [1, 7] 7.98% | Potency (astro) | max response [2] -4.63% | outcome [3]
